Data from PubChem BioAssay (NCATS).
Records with an inconclusive call do not appear. Activity calls are given as the source filed them. Calls follow the shape of the dose curve; as a rule, active = well fitted curve in the direction sought with a large enough effect; inconclusive = small, poorly fitted or top-dose-only effect, or another doubt; inactive = no such curve, though single readings can be large; an effect the other way counts as inactive or inconclusive.

Columns and labels:
[1] = P-glycoprotein substrates identified in KB-8-5-11 adenocarcinoma cell line, qHTS therapeutic library screen (AID 1346987); settings: KB-8-5-11 (P-gp overexpressing) viability, CellTiter-Glo, 72 h; series mostly up to 44.5 µM; also: nearly all actives have a fitted effect of over 65% in size
How it was run: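 Steps: plate 500 KB-8-5-11 cells/well in DMEM + 10% FCS (colchicine removed); pin compounds in dose-response; incubate 72 h, 37 degree C, 5% CO2; add CellTiter-Glo, 5 min; read luminescence.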

[2] = tested on: Zika virus NS2B-NS3 protease (unlinked complex); assay: Primary screen GU Rhodamine qHTS for Zika virus inhibitors: Unlinked NS2B-NS3 protease assay (AID 1347159); settings: Recombinant ZIKV NS2B-NS3 protease, Rhodamine110 substrate fluorescence; series mostly up to 107 µM; also: nearly all actives have a fitted effect of over 60% in size
How it was run: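 Compounds, tested up to 114 microM, were incubated for 15 minutes with 25 nM unlinked NS2B-NS3 protease at pH 8.0. Cleavage of 1.5 microM Rhodamine110 substrate was then followed by fluorescence for 15 minutes.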

[3] = tested on: Zika virus NS2B-NS3 protease (linked construct); assay: Primary screen NINDS Rhodamine qHTS for Zika virus inhibitors (AID 1347160); settings: purified NS2B-NS3 protease, Rhodamine110 substrate fluorescence; series mostly up to 33.1 µM; also: nearly all actives have a fitted effect of over 55% in size
How it was run: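 Percent inhibition, normalized to uninhibited and enzyme-free controls, is fitted to a 4-parameter Hill equation. Fluorescence change comes from a 15-min cleavage of 1.5 microM bis-peptide Rhodamine110 substrate by 25 nM linked NS2B-NS3 at room temperature.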

Measured: Potency

CC(=O)C1CCC(=O)N1Cc1ccccc1 (centres undefined)
inactive: all assays above

CC(=O)OC(C)(C)/C=C/C(=O)[C@](C)(O)C1[C@H](O)C[C@@]2(C)[C@@H]3CC=C4[C@@H](C[C@H](O[C@@H]5O[C@H](CO)[C@@H](O)[C@H](O)[C@H]5O)C(=O)C4(C)C)[C@]3(C)C(=O)C[C@]12C (some centres undefined)
inactive: all assays above

NC(=O)[C@@H]1CC[C@H](c2ccc(OCc3ccccc3F)cc2)N1
inactive: all assays above

CNc1nc(Nc2cn(C(C)(C)C#N)nc2C)ncc1C(F)(F)F
inactive: all assays above

COc1cc(C2Oc3c(OC)cc(/C=C/C(=O)OC4CC(O)(C(=O)O)CC(O)C4O)cc3C2CO)ccc1O (centres undefined)
inactive: all assays above

CC12CC34CC(O)C5C(CO)(CO)CC(=O)CC5(C)C3CC1C2C4 (centres undefined)
inactive: all assays above

CC1=CC(=O)CC(C)(C)C1CO[C@@H]1O[C@H](CO)[C@@H](O)[C@H](O)[C@H]1O (some centres undefined)
inactive: all assays above

CC1(C)C2CC[C@@]34CC(CC[C@H]3[C@]2(C)CC[C@@H]1O[C@@H]1O[C@H](CO)[C@@H](O)[C@H](O)[C@H]1O)[C@](C)(O)C4 (some centres undefined)
inactive: all assays above

C=C(COC(=O)C(C)C)C1Oc2cc(C(C)=O)ccc2C1OC(=O)C(C)C (centres undefined)
inactive: all assays above

O=C(OCC1OC(Oc2ccc(O)cc2COC(=O)C2(O)C(O)CCC(=O)C2OC(=O)C2C=CCC2)C(OC(=O)C2C=CCC2)C(O)C1O)C1C=CCC1 (centres undefined)
inactive: all assays above

CC1=C[C@@H]2[C@H]3[C@@H]4O[C@@](C)(CC[C@H]4O)[C@H]3CC(=O)[C@]23C(=O)N[C@@H](CC(C)C)[C@@H]3[C@@H]1C
inactive: all assays above

C/C=C/C(=O)OC1/C=C/C(O)C(OC(C)=O)CCC(=O)OC1C (centres undefined)
inactive: all assays above

CCCNCCOc1ccc(NC(=O)c2c[nH]c3c2C(=O)CCC3)cc1F
inactive: all assays above

CNC(=O)c1ccc2c(c1)CCO[C@H]2CCN1CCN(c2ccc(C(N)=O)cc2)CC1
inactive: all assays above

CC(=O)c1ccc(O[C@@H]2O[C@H](CO[C@@H]3OC[C@@H](O)[C@H](O)[C@H]3O)[C@@H](O)[C@H](O)[C@H]2O)cc1
inactive: all assays above

COc1ccc(C(=O)CC(=O)O)c2c1C=CC(C)(C)O2
inactive: all assays above

COc1c(O[C@@H]2O[C@H](CO)[C@@H](O)[C@H](O)[C@H]2O)c(CCC(=O)O)cc2ccoc12
inactive: all assays above

Cc1nc(-c2cccnc2)sc1C(=O)Nc1ccccc1-c1cn2c(CN3CCOCC3)csc2n1
inactive: all assays above
